# Assays:
# [1] = molecular target: T1, Tyrosine-protein kinase ITK/TSK (Homo sapiens) (UniProt Q08881); settings: at 10 µM
# T1 sequence (whole entry): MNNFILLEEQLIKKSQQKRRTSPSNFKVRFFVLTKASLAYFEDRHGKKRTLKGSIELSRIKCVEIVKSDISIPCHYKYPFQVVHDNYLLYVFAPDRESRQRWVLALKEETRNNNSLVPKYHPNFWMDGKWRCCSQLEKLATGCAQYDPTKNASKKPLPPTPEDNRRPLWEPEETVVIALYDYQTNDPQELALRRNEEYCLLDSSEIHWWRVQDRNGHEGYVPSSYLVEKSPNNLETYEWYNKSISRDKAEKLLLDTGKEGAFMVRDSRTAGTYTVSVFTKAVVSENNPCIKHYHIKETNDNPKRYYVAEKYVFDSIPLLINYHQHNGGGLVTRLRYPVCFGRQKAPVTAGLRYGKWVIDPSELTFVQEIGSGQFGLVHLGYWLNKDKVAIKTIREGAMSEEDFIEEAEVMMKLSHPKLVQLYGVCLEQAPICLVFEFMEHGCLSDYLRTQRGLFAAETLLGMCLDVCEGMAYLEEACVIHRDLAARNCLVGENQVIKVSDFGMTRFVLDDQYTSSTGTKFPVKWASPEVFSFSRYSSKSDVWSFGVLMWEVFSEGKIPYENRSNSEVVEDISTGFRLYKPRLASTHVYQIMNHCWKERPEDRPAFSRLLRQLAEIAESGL
# [2] = molecular target: Tyrosine-protein kinase JAK2 (Homo sapiens) (UniProt O60674); settings: at 1 µM
# [3] = molecular target: Tyrosine-protein kinase JAK2 (Homo sapiens) (UniProt O60674); settings: at 10 µM
# [4] = molecular target: T2, Tyrosine-protein kinase JAK3 (Homo sapiens) (UniProt P52333); settings: at 1 µM
# T2 sequence (whole entry): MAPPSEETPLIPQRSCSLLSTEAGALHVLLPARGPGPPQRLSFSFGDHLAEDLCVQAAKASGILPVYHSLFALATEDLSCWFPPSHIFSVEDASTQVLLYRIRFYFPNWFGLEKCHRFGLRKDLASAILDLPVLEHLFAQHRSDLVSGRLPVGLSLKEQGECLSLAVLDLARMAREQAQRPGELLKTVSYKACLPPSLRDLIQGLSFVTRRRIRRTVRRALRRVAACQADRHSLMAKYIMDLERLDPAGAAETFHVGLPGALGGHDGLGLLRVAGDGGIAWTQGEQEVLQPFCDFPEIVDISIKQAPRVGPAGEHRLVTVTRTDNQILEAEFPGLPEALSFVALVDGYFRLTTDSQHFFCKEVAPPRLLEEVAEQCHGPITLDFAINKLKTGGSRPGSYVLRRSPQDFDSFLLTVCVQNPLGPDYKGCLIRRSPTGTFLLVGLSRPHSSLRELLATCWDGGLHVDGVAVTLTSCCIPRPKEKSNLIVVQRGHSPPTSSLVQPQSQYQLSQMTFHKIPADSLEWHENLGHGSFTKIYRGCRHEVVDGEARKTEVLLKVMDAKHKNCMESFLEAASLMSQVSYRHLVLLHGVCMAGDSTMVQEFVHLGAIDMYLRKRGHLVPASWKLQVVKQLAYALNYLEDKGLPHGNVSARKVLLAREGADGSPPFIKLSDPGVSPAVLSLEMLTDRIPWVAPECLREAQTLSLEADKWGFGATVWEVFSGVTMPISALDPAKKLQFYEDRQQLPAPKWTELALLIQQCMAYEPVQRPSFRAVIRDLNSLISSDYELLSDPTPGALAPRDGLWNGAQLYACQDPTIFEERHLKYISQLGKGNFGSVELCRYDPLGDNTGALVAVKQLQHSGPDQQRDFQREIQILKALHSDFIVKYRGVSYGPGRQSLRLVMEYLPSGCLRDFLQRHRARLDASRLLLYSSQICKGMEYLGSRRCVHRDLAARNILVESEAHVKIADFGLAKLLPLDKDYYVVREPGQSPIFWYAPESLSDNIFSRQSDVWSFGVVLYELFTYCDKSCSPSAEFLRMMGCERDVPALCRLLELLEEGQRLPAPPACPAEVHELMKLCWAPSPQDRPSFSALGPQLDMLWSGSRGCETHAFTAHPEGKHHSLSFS
# [5] = molecular target: T2, Tyrosine-protein kinase JAK3 (Homo sapiens); settings: at 10 µM
# [6] = molecular target: Mitogen-activated protein kinase 8 (Homo sapiens) (UniProt P45983); settings: at 1 µM
# [7] = molecular target: Mitogen-activated protein kinase 8 (Homo sapiens) (UniProt P45983); settings: at 10 µM
# [8] = molecular target: Mitogen-activated protein kinase 9 (Homo sapiens) (UniProt P45984); settings: at 1 µM
# [9] = molecular target: Mitogen-activated protein kinase 9 (Homo sapiens) (UniProt P45984); settings: at 10 µM
# [10] = molecular target: Mitogen-activated protein kinase 10 (Homo sapiens) (UniProt P53779); settings: at 1 µM
# [11] = molecular target: Mitogen-activated protein kinase 10 (Homo sapiens) (UniProt P53779); settings: at 10 µM
# [12] = molecular target: Vascular endothelial growth factor receptor 2 (Homo sapiens) (UniProt P35968); settings: at 1 µM
# [13] = molecular target: Vascular endothelial growth factor receptor 2 (Homo sapiens) (UniProt P35968); settings: at 10 µM
# [14] = molecular target: LIM domain kinase 1 (Homo sapiens) (UniProt P53667); settings: at 1 µM
# [15] = molecular target: LIM domain kinase 1 (Homo sapiens) (UniProt P53667); settings: at 10 µM
# [16] = molecular target: T3, Serine/threonine-protein kinase STK11 (Homo sapiens) (UniProt Q15831); settings: at 1 µM
# T3 sequence (whole entry): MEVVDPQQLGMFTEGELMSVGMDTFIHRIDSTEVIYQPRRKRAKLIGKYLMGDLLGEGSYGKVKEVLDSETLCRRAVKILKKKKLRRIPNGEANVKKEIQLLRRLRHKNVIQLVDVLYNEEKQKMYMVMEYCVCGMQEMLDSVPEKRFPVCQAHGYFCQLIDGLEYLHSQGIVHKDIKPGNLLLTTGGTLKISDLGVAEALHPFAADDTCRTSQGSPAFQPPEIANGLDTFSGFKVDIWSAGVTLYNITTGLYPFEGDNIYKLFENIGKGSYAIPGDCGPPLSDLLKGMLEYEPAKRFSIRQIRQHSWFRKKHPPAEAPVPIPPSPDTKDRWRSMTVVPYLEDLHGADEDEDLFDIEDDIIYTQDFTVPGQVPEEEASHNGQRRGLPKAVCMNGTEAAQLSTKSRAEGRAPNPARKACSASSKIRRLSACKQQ
# [17] = molecular target: T3, Serine/threonine-protein kinase STK11 (Homo sapiens); settings: at 10 µM
# [18] = molecular target: Serine/threonine-protein kinase 10 (Homo sapiens) (UniProt O94804); settings: at 1 µM
# [19] = molecular target: Serine/threonine-protein kinase 10 (Homo sapiens) (UniProt O94804); settings: at 10 µM
# [20] = molecular target: Tyrosine-protein kinase Lck (Homo sapiens) (UniProt P06239); settings: at 1 µM
# Sequence of Tyrosine-protein kinase Lck (Homo sapiens) (P06239 2-509 limits assumed): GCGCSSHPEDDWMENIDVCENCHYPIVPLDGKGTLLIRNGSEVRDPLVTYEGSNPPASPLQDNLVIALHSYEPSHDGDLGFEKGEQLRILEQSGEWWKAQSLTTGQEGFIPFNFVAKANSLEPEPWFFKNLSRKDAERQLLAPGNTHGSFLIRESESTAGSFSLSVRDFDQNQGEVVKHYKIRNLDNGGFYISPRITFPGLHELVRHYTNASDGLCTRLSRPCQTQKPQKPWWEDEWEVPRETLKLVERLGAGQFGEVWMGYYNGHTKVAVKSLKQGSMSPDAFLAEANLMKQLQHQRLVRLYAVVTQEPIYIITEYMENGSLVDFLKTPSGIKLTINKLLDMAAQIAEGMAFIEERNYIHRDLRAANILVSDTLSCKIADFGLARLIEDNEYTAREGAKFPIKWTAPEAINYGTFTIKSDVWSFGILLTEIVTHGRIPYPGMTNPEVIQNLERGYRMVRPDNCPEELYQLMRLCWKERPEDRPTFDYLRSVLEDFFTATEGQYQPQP
# Sequence of Serine/threonine-protein kinase 10 (Homo sapiens) (O94804 whole entry, looked up): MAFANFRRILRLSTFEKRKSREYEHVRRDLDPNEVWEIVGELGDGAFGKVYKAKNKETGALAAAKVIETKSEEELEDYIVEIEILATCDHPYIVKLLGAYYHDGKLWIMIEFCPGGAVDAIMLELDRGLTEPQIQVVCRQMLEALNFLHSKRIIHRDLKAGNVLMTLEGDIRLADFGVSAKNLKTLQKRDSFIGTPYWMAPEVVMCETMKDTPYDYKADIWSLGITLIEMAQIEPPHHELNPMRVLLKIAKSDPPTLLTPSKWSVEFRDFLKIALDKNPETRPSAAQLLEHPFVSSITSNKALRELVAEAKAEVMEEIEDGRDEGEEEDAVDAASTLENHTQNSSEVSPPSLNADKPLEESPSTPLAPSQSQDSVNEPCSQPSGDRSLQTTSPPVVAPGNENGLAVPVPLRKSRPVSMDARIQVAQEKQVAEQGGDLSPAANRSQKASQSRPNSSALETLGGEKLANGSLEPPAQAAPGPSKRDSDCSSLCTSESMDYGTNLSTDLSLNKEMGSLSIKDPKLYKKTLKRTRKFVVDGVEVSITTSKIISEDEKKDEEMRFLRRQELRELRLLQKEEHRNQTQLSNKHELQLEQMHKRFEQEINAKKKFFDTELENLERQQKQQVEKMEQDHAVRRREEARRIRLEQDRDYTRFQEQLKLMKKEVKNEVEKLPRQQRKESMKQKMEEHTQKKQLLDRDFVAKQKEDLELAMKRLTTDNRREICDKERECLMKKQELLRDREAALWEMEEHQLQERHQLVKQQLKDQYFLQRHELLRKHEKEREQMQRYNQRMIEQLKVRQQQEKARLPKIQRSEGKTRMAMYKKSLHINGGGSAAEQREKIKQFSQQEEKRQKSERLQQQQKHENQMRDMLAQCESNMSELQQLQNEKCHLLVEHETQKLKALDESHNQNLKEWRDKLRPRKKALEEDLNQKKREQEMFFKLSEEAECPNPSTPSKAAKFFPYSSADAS
# Sequence of LIM domain kinase 1 (Homo sapiens) (P53667 whole entry, looked up, the tested form may be a part): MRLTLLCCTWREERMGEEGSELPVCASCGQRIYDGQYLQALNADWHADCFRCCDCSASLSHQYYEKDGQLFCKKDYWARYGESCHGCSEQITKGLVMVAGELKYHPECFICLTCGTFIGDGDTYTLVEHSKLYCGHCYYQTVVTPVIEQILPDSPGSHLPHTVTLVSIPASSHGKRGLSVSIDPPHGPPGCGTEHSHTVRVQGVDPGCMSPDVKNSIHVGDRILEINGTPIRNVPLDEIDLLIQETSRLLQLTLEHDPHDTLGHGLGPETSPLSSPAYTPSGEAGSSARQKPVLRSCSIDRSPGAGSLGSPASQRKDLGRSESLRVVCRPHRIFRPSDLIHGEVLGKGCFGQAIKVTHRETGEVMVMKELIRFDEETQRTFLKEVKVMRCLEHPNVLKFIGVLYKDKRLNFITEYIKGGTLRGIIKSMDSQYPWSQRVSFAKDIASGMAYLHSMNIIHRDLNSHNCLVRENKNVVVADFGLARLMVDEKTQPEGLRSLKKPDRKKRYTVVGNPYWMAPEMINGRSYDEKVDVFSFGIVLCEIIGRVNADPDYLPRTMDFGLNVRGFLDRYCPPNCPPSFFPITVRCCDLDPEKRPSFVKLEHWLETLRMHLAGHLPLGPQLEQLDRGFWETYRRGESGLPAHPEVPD
# Sequence of Tyrosine-protein kinase JAK2 (Homo sapiens) (O60674 whole entry): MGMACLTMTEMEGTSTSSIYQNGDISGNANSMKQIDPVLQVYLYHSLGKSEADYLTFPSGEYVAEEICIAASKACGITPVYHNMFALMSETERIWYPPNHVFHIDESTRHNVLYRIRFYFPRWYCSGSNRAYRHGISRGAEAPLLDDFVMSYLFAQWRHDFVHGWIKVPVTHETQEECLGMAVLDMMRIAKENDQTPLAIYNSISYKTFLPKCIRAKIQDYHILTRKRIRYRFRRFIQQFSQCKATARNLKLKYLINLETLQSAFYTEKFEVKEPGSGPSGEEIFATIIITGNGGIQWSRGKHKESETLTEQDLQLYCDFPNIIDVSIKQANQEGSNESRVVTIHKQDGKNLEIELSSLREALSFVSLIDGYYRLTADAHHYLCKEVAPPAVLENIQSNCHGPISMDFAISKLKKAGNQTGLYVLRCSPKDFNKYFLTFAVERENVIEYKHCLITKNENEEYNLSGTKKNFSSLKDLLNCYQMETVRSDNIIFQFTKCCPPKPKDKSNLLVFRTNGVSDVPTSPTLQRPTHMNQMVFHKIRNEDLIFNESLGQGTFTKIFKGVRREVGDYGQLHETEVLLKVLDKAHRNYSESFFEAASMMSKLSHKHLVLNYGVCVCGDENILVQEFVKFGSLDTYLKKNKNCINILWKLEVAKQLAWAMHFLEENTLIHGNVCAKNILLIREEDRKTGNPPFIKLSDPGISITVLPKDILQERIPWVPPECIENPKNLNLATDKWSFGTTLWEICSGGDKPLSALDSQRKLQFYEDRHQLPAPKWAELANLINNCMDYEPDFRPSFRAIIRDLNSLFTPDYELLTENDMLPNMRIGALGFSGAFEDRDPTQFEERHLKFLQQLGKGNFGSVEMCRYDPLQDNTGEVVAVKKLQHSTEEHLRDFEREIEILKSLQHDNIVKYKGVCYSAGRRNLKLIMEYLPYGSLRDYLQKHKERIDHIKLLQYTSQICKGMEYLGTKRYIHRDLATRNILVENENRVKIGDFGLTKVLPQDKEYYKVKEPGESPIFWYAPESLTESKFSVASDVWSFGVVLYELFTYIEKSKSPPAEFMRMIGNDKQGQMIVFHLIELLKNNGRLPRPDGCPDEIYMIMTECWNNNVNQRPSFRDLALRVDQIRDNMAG
# Sequence of Vascular endothelial growth factor receptor 2 (Homo sapiens) (P35968 whole entry, the tested form may be a part): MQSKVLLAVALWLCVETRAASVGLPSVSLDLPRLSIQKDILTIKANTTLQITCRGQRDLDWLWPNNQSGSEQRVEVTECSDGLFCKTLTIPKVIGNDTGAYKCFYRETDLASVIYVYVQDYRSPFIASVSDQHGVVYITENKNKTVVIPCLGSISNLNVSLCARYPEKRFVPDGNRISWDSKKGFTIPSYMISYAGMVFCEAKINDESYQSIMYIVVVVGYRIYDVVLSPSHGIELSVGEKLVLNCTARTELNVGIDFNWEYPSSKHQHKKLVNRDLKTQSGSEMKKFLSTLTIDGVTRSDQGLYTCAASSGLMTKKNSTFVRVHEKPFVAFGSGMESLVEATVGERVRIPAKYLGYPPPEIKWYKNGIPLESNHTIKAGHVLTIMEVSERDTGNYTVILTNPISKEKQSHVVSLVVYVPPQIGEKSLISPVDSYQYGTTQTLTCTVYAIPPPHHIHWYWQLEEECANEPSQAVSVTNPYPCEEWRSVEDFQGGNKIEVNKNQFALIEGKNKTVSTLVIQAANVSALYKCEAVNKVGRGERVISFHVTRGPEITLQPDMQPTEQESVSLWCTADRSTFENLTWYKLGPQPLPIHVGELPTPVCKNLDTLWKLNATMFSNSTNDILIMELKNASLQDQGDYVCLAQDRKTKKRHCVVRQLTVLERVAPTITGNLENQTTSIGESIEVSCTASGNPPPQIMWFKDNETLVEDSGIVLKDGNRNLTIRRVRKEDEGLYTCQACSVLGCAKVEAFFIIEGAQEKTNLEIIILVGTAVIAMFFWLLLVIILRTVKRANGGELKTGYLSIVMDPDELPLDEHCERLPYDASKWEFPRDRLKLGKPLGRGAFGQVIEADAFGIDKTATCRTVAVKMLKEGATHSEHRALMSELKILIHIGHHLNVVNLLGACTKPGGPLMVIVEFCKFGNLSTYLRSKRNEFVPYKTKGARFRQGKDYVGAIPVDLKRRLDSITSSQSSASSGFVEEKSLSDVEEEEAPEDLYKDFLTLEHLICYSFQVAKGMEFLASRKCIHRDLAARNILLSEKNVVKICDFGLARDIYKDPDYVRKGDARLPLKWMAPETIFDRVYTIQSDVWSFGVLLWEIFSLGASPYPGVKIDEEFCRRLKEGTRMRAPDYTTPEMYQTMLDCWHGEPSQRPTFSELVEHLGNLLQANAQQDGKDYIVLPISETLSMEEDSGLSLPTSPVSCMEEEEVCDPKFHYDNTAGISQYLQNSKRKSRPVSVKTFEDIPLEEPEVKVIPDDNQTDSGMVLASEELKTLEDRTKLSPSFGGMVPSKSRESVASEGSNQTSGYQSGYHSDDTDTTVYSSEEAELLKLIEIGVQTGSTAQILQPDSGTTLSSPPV
# Sequence of Mitogen-activated protein kinase 9 (Homo sapiens) (P45984 whole entry, looked up): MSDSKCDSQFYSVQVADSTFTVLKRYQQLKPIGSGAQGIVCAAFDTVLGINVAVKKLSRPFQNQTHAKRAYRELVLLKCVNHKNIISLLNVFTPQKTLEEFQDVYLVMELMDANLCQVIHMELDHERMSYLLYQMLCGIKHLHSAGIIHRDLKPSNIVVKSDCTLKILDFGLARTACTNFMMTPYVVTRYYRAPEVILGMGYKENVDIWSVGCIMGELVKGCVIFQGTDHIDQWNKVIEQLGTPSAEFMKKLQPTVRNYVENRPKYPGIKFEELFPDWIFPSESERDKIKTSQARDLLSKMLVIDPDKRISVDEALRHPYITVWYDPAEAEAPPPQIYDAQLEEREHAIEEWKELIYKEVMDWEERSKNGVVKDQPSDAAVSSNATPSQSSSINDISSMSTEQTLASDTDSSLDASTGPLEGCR
smiles,measurement,setting,value
CCN(CC)CCCCN1c2ccccc2Oc2ccc(Cl)cc21,residual activity,[1],102%
same,residual activity,[2],107%
same,residual activity,[3],138%
same,residual activity,[4],110%
same,residual activity,[5],142%
same,residual activity,[6],113%
same,residual activity,[7],91%
same,residual activity,[8],106%
same,residual activity,[9],104%
same,residual activity,[10],111%
same,residual activity,[11],137%
same,residual activity,[12],112%
same,residual activity,[13],104%
same,residual activity,[14],133%
same,residual activity,[15],98%
same,residual activity,[16],103%
same,residual activity,[17],94%
same,residual activity,[18],110%
same,residual activity,[19],100%
same,residual activity,[20],84%
COc1ccc(S(=O)(=O)N(CCO)c2ccccc2CN(C)C/C=C/c2ccc(Cl)cc2)cc1,residual activity,[1],94%
same,residual activity,[2],102%
same,residual activity,[3],131%
same,residual activity,[4],116%
same,residual activity,[5],104%
same,residual activity,[6],95%
same,residual activity,[7],85%
same,residual activity,[8],92%
same,residual activity,[9],97%
same,residual activity,[10],82%
same,residual activity,[11],88%
same,residual activity,[12],100%
same,residual activity,[13],95%
same,residual activity,[14],93%
same,residual activity,[15],83%
same,residual activity,[16],100%
same,residual activity,[17],93%
same,residual activity,[18],107%
same,residual activity,[19],89%
same,residual activity,[20],80%
COc1ccc(CNc2nc(N(CCO)CCO)nc3c2ncn3C(C)C)cc1,residual activity,[1],85%
same,residual activity,[2],91%
same,residual activity,[3],99%
same,residual activity,[4],105%
same,residual activity,[5],107%
same,residual activity,[6],104%
same,residual activity,[7],87%
same,residual activity,[8],83%
same,residual activity,[9],85%
same,residual activity,[10],75%
same,residual activity,[11],70%
same,residual activity,[12],79%
same,residual activity,[13],74%
same,residual activity,[14],90%
same,residual activity,[15],88%
same,residual activity,[16],126%
same,residual activity,[17],73%
same,residual activity,[18],101%
same,residual activity,[19],88%
same,residual activity,[20],62%
O=c1c2ccccc2[nH]c(=S)n1CCN1CCC(=C(c2ccc(F)cc2)c2ccc(F)cc2)CC1,residual activity,[1],96%
same,residual activity,[2],122%
same,residual activity,[3],102%
same,residual activity,[4],97%
same,residual activity,[5],101%
same,residual activity,[6],104%
same,residual activity,[7],83%
same,residual activity,[8],107%
same,residual activity,[9],101%
same,residual activity,[10],98%
same,residual activity,[11],54%
same,residual activity,[12],103%
same,residual activity,[13],90%
same,residual activity,[14],119%
same,residual activity,[15],93%
same,residual activity,[16],123%
same,residual activity,[17],128%
same,residual activity,[18],107%
same,residual activity,[19],97%
same,residual activity,[20],144%
COc1ccc(OC)c2c(=S)c3ccccc3[nH]c12,residual activity,[1],97%
same,residual activity,[2],88%
same,residual activity,[3],102%
same,residual activity,[4],97%
same,residual activity,[5],97%
same,residual activity,[6],99%
same,residual activity,[7],95%
same,residual activity,[8],88%
same,residual activity,[9],106%
same,residual activity,[10],80%
same,residual activity,[11],65%
same,residual activity,[12],88%
same,residual activity,[13],97%
same,residual activity,[14],93%
same,residual activity,[15],88%
same,residual activity,[16],97%
same,residual activity,[17],95%
same,residual activity,[18],94%
same,residual activity,[19],89%
same,residual activity,[20],101%
O=C(O)c1ccc2c3c1cccc3c(=O)n1c3ccccc3nc21,residual activity,[1],94%
same,residual activity,[2],100%
same,residual activity,[3],40%
same,residual activity,[4],46%
same,residual activity,[5],9%
same,residual activity,[6],105%
same,residual activity,[7],79%
same,residual activity,[8],83%
same,residual activity,[9],55%
same,residual activity,[10],78%
same,residual activity,[11],34%
same,residual activity,[12],41%
same,residual activity,[13],56%
same,residual activity,[14],101%
same,residual activity,[15],89%
same,residual activity,[16],107%
same,residual activity,[17],95%
same,residual activity,[18],60%
same,residual activity,[19],39%
same,residual activity,[20],83%
Cc1nc2cc3nc(-c4cccs4)cnc3cc2n1C,residual activity,[1],71%
same,residual activity,[2],113%
same,residual activity,[3],106%
same,residual activity,[4],105%
same,residual activity,[5],106%
same,residual activity,[6],114%
same,residual activity,[7],100%
same,residual activity,[8],106%
same,residual activity,[9],106%
same,residual activity,[10],119%
same,residual activity,[11],107%
same,residual activity,[12],36%
same,residual activity,[13],5%
same,residual activity,[14],116%
same,residual activity,[15],99%
same,residual activity,[16],97%
same,residual activity,[17],107%
same,residual activity,[18],107%
same,residual activity,[19],99%
same,residual activity,[20],112%
